Our source for the inhibition values is PubChem BioAssay AID624330 (Southern Research Specialized Biocontainment Screening …, 2012).

Among all 340,000 compounds or so, about 2,100 (0.62%) were called active. Only a sample is shown. Measured potencies and affinities stand elsewhere. A number with no mark means an inactive call.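 The calls were made as follows: active = first-screen hits whose inhibition reached a set limit at any dose in the follow-up dose series; inconclusive = inhibition above the set first-screen limit but never retested; inactive = the rest.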

The target in this experiment is Rac GTPase-activating protein 1 (Homo sapiens) (UniProt Q9H0H5). As to the kind of experiment: blockers of MgcRacGAP-driven Rac1 GTP hydrolysis – biochemical, ADP Hunter fluorescence, primary and confirmatory, confirmation (AID 624330).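 Also: fluorescence reports GDP produced by GAP-driven GTP hydrolysis.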 The following applies: MgcRacGAP-stimulated Rac1 GTP hydrolysis, at 30 µM, active compounds read high, GST-tagged Rac1 F28L mutant substrate.
Sequence of Rac GTPase-activating protein 1 (Homo sapiens) (Q9H0H5 whole entry, looked up): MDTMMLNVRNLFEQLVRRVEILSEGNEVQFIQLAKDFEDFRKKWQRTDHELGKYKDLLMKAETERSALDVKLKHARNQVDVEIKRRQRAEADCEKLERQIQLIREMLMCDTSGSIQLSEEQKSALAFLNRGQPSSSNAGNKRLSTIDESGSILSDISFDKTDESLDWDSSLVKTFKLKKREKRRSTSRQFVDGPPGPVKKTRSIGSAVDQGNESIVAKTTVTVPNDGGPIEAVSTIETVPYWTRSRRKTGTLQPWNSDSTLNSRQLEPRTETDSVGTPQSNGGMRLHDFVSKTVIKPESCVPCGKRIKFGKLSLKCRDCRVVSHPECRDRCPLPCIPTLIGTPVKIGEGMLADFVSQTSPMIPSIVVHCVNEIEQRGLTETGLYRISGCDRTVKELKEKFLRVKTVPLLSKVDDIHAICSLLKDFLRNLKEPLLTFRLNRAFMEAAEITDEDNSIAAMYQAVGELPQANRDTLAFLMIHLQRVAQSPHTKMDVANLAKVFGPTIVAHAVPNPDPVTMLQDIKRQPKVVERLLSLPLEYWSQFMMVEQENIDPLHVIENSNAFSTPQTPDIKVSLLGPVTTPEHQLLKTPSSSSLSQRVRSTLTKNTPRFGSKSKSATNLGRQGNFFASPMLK
What is called inhibition is the drop in the measured response relative to a control, in per cent. On to `CNc1ccc(/C=C/C(=O)c2cccc3ccccc23)cc1[N+](=O)[O-]`, for which the inhibition was 1.28%.
In the case of `CCN(C(=O)COC(=O)/C=C/c1c(C)nn(-c2ccccc2)c1C)C1CCS(=O)(=O)C1` (stereo not drawn), the inhibition is 5.67%.
With `CC(=O)c1ccc(NC(=O)CN2CCN(c3ccccc3)CC2)cc1`, the inhibition was 5.48%.
Regarding `COc1ccc2[nH]c3c(=O)n(Cc4ccc(C(=O)N5CCCCCC5)cc4)c(=S)[nH]c3c2c1`, the inhibition is 6.08%.
The figure for `COc1ccc2[nH]c3c(=O)n(CCCCC(=O)N4CCCC4)c(=S)[nH]c3c2c1` is 23.1%; for `COc1ccc2[nH]c3c(=O)n(Cc4ccc(C(=O)N5CCCC5)cc4)c(=S)[nH]c3c2c1` it is 4.08%; for `CC[C@H](C)NC(=O)CCCCCn1c(=S)[nH]c2c([nH]c3ccc(OC)cc32)c1=O` it is 3.32%.
With `CC(C)(CO)CNC(=O)CCc1nnc(-c2ccc(-c3ccccc3)cc2)o1` the figure was 9.2%; with `CC(OC(=O)c1ccc(-c2ccc(O)cc2)cc1)C(=O)NC1CCCCC1C` (stereo not drawn), 8.27%; with `CC(C)CN1CCC(Oc2cccc(C(=O)NCCc3ccccc3)c2)CC1`, 11.2%.
For the compound `CC(=O)c1sc(NC(=O)c2cccc(N3C(=O)CCC3=O)c2)nc1-c1ccccc1`, the inhibition is 2.55%.
The figure for `C[C@@H]1CN([C@@H](C)CO)C(=O)CCCn2nncc2CO[C@H]1CN(C)S(=O)(=O)c1ccc2c(c1)OCCCO2` is 7.05%; for `Cc1ccc([C@@H]2C[C@H]3[C@@H](CN2S(=O)(=O)c2ccc(Cl)cc2)C(=O)C[C@@H](c2ccccc2)N3S(=O)(=O)c2ccc(C)cc2)cc1` it is 17.6%.
Turning to `Cc1ccc(C2/C=C\CC(NC(=O)OCC3c4ccccc4-c4ccccc43)CC(=O)N2Cc2ccccc2)cc1` (stereo not drawn), the inhibition was 7.21%.
The figure for `Cc1c(-c2ccccc2)cn2c1-c1ccc(C)n1CC2` is 5.62%; for `CCCC1=[N+](CC(C)=O)CCn2c(C)ccc21` it is -4.62%; for `COc1cc2c(cc1NC(=O)CSc1nc3cc(Cl)ccc3s1)oc1ccccc12` it is 5.98%.
As to `CCc1ccc(-c2nn(Cc3ccccc3)cc2C(=O)NCC2CCCO2)cc1` (stereo not drawn), the inhibition is 0.77%.
Regarding `O=C(N/N=C/c1cccc(F)c1)c1cc(-c2ccco2)nc2ccccc12`, the inhibition is 7.31%.
The figure for `CC(=O)Nc1ccc(/C=N/NC(=O)c2cc(-c3ccco3)nc3ccccc23)cc1` is 6.26%; for `CSc1nc(C)c(C(=O)C[n+]2ccccc2)cc1C#N` it is 5.97%; for `FC(F)(F)c1cccc(N2CCN(Cc3ccoc3)CC2)c1` it is 9.97%.
Take `COc1ccc(-n2c(=S)[nH]c3cc(C(=O)O)ccc3c2=O)cc1`: the inhibition was 1.88%.
For the compound `COc1cc(S(N)(=O)=O)c(OC)cc1N`, the inhibition is 7.46%.
With `COc1ccc(C(=O)c2ccc(OC)c(N)c2)cc1N`, the inhibition is 4.59%.
The figure for `Cc1ccc(N=Nc2ccc(N)cc2C)c(S(N)(=O)=O)c1` is 13.8%.
`COc1ccc(OC)c(N)c1`: the inhibition is 18.5%.
The figure for `COc1ccc(N=Nc2ccc(N)nc2N)cc1` is 18.6%; for `Cc1cc(N=Nc2c(O)c3ccccc3[nH]c2=O)ccc1N=Nc1ccc(C(=O)N(C)C)cc1` it is 6.51%.
With `CCCNS(=O)(=O)c1ccc(CCC(=O)NCCc2ccc(OC)c(OC)c2)cc1` the figure was 1.4%.
Regarding `NC(N)=NC1=NC(=O)/C(=C/c2ccccc2-n2cccn2)S1`, the inhibition was 10.9%.
As for `CC1(C)CC(=O)C(C=Nc2ccc(NC3=C(C#N)C(=O)CC(C)(C)C3)cc2)=C(O)C1`, the inhibition was 7.44%.
With `CC(/C=N/O)Cc1ccc2c(c1)OCO2` (stereo not drawn) the figure was 2.11%.
In the case of `COc1ccc(C2C(C(=O)NCc3ccco3)c3ccccc3C(=O)N2C)cc1` (stereo not drawn), the inhibition is 0.04%.
Consider `CC1=C(C(=O)N(C)C)CC(CC(=O)NC2CCCC2)C(=O)N1CCC1=CCCCC1` (stereo not drawn), for which the inhibition is 14.5%.
The figure for `O=C(CNC(=O)c1ccccc1Br)N/N=C/c1cccs1` is 0.32%.
Take `CCCC(=O)Nc1ccc2c(c1)c1ccccc1n2CC`: the inhibition was 10.5%.
With `CCn1c2ccccc2c2cc(NC(C)=O)ccc21`, the inhibition was 6.13%.
In the case of `COc1ccc(CNCc2ccc3ccccc3c2)c(OC)c1`, the inhibition is 28.9%.
As to `COc1cccc(CNCc2ccc(OC)cc2OC)c1`, the inhibition is 22.9%.
Regarding `CCn1c2ccccc2c2cc(CC(N)=O)ccc21`, the inhibition is 8.07%.
With `CCn1c2ccccc2c(=O)c2ccccc21` the figure was 5.08%; with `CCn1c2ccccc2c2cc(NC(=O)CC(C)=O)ccc21`, 8.51%; with `CCn1c2ccccc2c2cc(CNCCCN3CCOCC3)ccc21`, 20.3%.
The figure for `CC1=CC(C)(C)NC(=S)N1c1cccc2ccccc12` is 12.8%; for `O=C(O)CSc1nnc(Nc2ccccc2)n1-c1ccccc1` it is 1.56%; for `COc1ccc(/C=C2\SC(=S)N(CC(=O)OCC(=O)Nc3ccc(C)cc3Cl)C2=O)cc1` it is 1.09%.
The figure for `CN1C[C@@H]2[C@@H]3C(=O)N(Cc4ccccc4)C(=O)[C@@H]3[C@](C)(C1=O)N2C(=O)c1ccc(Br)cc1` is 5.77%.
Regarding `CCC(C(=O)OCC(=O)c1ccc(OC)cc1OC)c1ccccc1` (stereo not drawn), the inhibition is 5.77%.
In the case of `COc1ccccc1C(=O)NC(=O)COC(=O)c1nc(Cl)ccc1Cl`, the inhibition was 8.9%.
As to `Cc1cc(F)ccc1S(=O)(=O)N1CCCOC1CNC(=O)C(=O)NCc1ccc2c(c1)OCO2` (stereo not drawn), the inhibition is 2.65%.
`CCOC(=O)c1ccc(NC(=O)CC2OCCN(CC)C2=O)cc1` (stereo not drawn): the inhibition is 7.78%.
Regarding `CC(C)C(=O)Nc1cc(S(=O)(=O)Nc2cccc(Cl)c2)ccc1Cl`, the inhibition was 12.6%.
With `CCCCc1c(C)c(C#N)c2nc3ccccc3n2c1Nc1c(C)n(C)n(-c2ccccc2)c1=O`, the inhibition is 8.78%.
With `COc1cccc(/C=C/C(=O)OCC(=O)Nc2ccc3c(c2)OCCO3)c1`, the inhibition is 14.2%.
The figure for `COc1ccc(/C=C/C(=O)OCC(=O)Nc2ccc3c(c2)OCO3)cc1` is 10.3%; for `COc1cccc(/C=C/C(=O)OCC(=O)Nc2ccc3c(c2)OCO3)c1` it is 13%; for `COc1cc(/C=C/C(=O)OCC(=O)Nc2ccc3c(c2)OCCO3)ccc1OCC#N` it is 5.37%.
